Only some compounds are listed: those with a hit (about 2.1% of all), similar ones and a draw of the others.
STAT3 binder – binds human STAT3 on microarray | Small molecule microarray, His-STAT3 binding, anti-His fluorescence | calls only | 17,000 tested, 0.2% active;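 active means compounds whose four printed spots each show fluorescence over background unusually high for their array block, chance value under 7%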
Myc binder – binds human c-Myc on microarray; P01106; small molecule microarray, His-c-Myc binding, anti-His fluorescence; calls only; 17,000 tested, 1.5% active;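 active means spot fluorescence over background with P-value below 7% in all four replicate spots, showing protein binding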;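 further: score is binary with 100 for all four spots passing and 0 otherwise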
Target sequence (P01106 whole entry, looked up): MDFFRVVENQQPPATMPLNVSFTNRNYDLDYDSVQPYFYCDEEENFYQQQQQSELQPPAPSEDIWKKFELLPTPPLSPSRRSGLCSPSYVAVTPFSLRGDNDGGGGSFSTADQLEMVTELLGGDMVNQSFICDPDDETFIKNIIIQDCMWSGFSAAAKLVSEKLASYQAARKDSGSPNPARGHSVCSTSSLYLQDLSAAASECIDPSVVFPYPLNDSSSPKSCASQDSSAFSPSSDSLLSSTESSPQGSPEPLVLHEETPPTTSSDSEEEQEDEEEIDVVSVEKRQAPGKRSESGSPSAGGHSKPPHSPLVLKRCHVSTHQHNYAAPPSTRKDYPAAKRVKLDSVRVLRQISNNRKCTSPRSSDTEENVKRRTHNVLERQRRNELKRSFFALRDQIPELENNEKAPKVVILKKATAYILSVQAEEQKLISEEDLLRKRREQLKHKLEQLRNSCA
NFkB binder – binders of human NF-kappa-B p105. calls only. P19838. Small molecule microarray, anti-His fluorescence binding. 17,000 tested, 1.3% active. AID 624139;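 active means spot fluorescence over background significantly raised, with a chance value under 7% in all four replicate spots of the compound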;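 further: probe protein is his-tagged human p50 processed subunit at 1 µg/ml; raw spot fluorescence signals with no normalization applied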
mut p53 SMM – binds human mutant p53 on microarray. small molecule microarray binding, anti-GST fluorescence. calls only. 17,000 tested, 0.4% active. AID 624136;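 active means compounds whose four printed spots each glow above background more than chance allows, each with a p-value under 7%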
Active calls of the source: *; i = inactive; + = active, no number.

SMILES	STAT3 binder	Myc binder	NFkB binder	mut p53 SMM
Cc1cc(S(=O)(=O)NC2CCCCC2)ccc1OCC(=O)O	i	+	i	i
C[C@@H]1CCCCO[C@@H](CN(C)C(=O)Nc2cccc3ccccc23)[C@H](C)CN([C@H](C)CO)C(=O)c2cc(N(C)C)ccc2O1	i	+	+	i
O=[N+]([O-])c1ccc(NCCNCCO)cc1	i	i	i	+
C/C=C/C1=C(Cl)C(=O)[C@@H](O)[C@@]1(O)C(=O)OC	i	i	+	i
COC(=O)c1ccccc1NC(=O)C(C)Oc1ccccc1 (centres undefined)	i	i	i	i
C[C@@H]1CN([C@H](C)CO)C(=O)c2cccc(NC(=O)NC3CCCCC3)c2O[C@H]1CN(C)C(=O)Nc1ccc(C(F)(F)F)cc1	i	+	+	i
Cc1noc(C)c1S(=O)(=O)N(C)C[C@H]1Oc2c(NC(=O)c3nc4ccccc4s3)cccc2C(=O)N([C@@H](C)CO)C[C@H]1C	i	i	i	i
CC(C)NC(=O)N(C)C[C@@H]1OCc2cn(nn2)CCCC(=O)N([C@H](C)CO)C[C@H]1C	i	i	i	i
COc1ccc(S(=O)(=O)N(C)C[C@H]2Oc3ccc(NC(=O)Nc4ccc(C(F)(F)F)cc4)cc3CC(=O)N([C@H](C)CO)C[C@H]2C)cc1	i	+	i	i
Cc1nn(CCCC(=O)O)c(C)c1[N+](=O)[O-]	i	+	i	i
Cc1noc(C)c1NC(=O)Nc1ccc2c(c1)C(=O)N([C@H](C)CO)C[C@H](C)[C@@H](CN(C)C(=O)NC1CCCCC1)O2	i	i	i	i
COc1ccc(NC(=O)Cn2cc(C(=O)C(C)C)c3ccccc32)cc1	i	i	i	i
CNC[C@H]1OCCCC[C@@H](C)Oc2ccc(N)cc2C(=O)N([C@H](C)CO)C[C@@H]1C	i	i	i	i
COc1ccc(S(=O)(=O)N(C)C[C@@H]2Oc3ccc(NC(=O)Nc4ccc(C(F)(F)F)cc4)cc3CC(=O)N([C@@H](C)CO)C[C@H]2C)cc1	i	i	i	i
C[C@@H]1CN([C@H](C)CO)C(=O)c2cc(NC(=O)Nc3ccc(C(F)(F)F)cc3)ccc2O[C@H]1CN(C)S(=O)(=O)c1ccc(F)cc1	i	i	i	i
Cc1noc(C)c1NC(=O)Nc1ccc2c(c1)C(=O)N([C@@H](C)CO)C[C@H](C)[C@@H](CN(C)C(=O)C1CCCCC1)OCCCC[C@H](C)O2	i	+	i	i
C[C@H](CO)N1C[C@H](C)[C@H](CN(C)C(=O)C2CCCCC2)OCCCC[C@H](C)Oc2ccc(NS(=O)(=O)c3cccs3)cc2C1=O	+	i	i	i
CCOc1ccc(NC(=O)C(C)Sc2ncnc3sc(-c4ccccc4)cc23)cc1 (centres undefined)	i	+	i	i
O=C1O[C@H](c2ccccc2)[C@H](c2ccccc2)N2[C@H]1[C@@H](C(=O)N1CCCCCCC1)[C@]1(C(=O)Nc3ccc(C#CC4=CCCCC4)cc31)[C@H]2c1ccc(OCCO)cc1	i	+	+	+
C[C@@H]1O[C@@H](O[C@H]2[C@@H](O)[C@@H](C)O[C@@H](O[C@H]3[C@H](O)[C@@H](O)[C@H](O[C@H]4CC[C@@]5(C)C(CC[C@]6(C)C5C=CC5=C7CC(C)(C)CC[C@]7(CO)CC[C@]56C)[C@]4(C)CO)O[C@@H]3CO)[C@@H]2O[C@@H]2O[C@H](CO)[C@@H](O)[C@H](O)[C@H]2O)[C@H](O)[C@H](O)[C@H]1O (some centres undefined)	i	+	+	i
C[C@@H]1CCCCO[C@@H](CN(C)C(=O)Nc2ccc(C(F)(F)F)cc2)[C@H](C)CN([C@H](C)CO)C(=O)c2cc(NS(C)(=O)=O)ccc2O1	i	i	i	i
CCc1ccc(S(=O)(=O)NCC(=O)O)cc1	i	+	+	i
C[C@H](CO)N1C[C@H](C)[C@H](CN(C)C)OCCCC[C@H](C)Oc2ccc(NC(=O)c3ccccc3)cc2C1=O	i	i	i	i
COCC1OC(OC(C)(C)C2CCC3(C)C=C(C4CCC5C4(C)CC(O)C4OC(C(C)(C)OC6OC(CO)C(O)C(O)C6NC(C)=O)CCC45C)CCC3O2)C(NC(C)=O)C(O)C1O (centres undefined)	i	+	+	i
Cc1cc(Cl)ccc1OC(C)C(=O)Nc1ccc(C(=O)Nc2ccccc2C(=O)O)cc1 (centres undefined)	i	+	i	i
SMILES	STAT3 binder	Myc binder	NFkB binder	mut p53 SMM
C[C@H]1CCCCO[C@H](CN(C)C(=O)CCC(F)(F)F)[C@@H](C)CN([C@@H](C)CO)C(=O)c2cc(NC(=O)CCC(F)(F)F)ccc2O1	i	i	i	i
CO[C@@H]1CC(OC2CCC3(C)C(CCC45CCC(C6=CC(=O)OC6)C(C)(CCC43)C5=O)C2)O[C@H](C)[C@@H]1O[C@@H]1O[C@H](CO[C@@H]2O[C@H](CO)[C@@H](O)[C@H](O)[C@H]2O)[C@@H](O)[C@H](O)[C@H]1O (some centres undefined)	i	i	i	i
CC1=C(C(=O)Nc2cccc(Cl)c2)C(c2cc(Br)ccc2OCC(=O)O)NC(=O)N1 (centres undefined)	i	i	i	i
CC(C)NC(=O)Nc1ccc2c(c1)C(=O)N([C@@H](C)CO)C[C@H](C)[C@H](CN(C)Cc1ccccc1)OCCCC[C@@H](C)O2	i	i	i	i
COC(=O)c1c(NC(=S)NCc2ccco2)sc2c1CCC(C)C2 (centres undefined)	i	i	i	i
Cc1c(C(=O)N(C)C2CCCCC2)sc2nc3ccc(N)cc3n12	i	+	i	i
Cc1noc(C)c1S(=O)(=O)Nc1cccc2c1O[C@H](CN(C)C(=O)Nc1ccc(F)cc1)[C@H](C)CN([C@H](C)CO)C2=O	i	i	i	i
O=C1O[C@H](c2ccccc2)[C@H](c2ccccc2)N2[C@H]1[C@@H](C(=O)N1CCCCCCC1)[C@]1(C(=O)Nc3ccc(C#CC4(O)CCCCCC4)cc31)[C@H]2c1ccccc1OCCO	i	i	i	+
O=c1c2ccccc2nc2n1CCC2O (centres undefined)	i	i	i	i

High-throughput results (PubChem)
